Source: PubChem BioAssay
Many of the other results were omitted from the sample, so hits are more common in it than they were.
Menin MLL FP TR – qHTS Assay for Inhibitors Targeting the Menin-MLL Interaction in MLL Related Leukemias: Competition With Texas Red Labeled MLL-derived Mutant Peptide; O00255; AID 1768, 2009; Potency, µM (titrated, usually from 61.6 µM), without a hit: top-dose FP activity change, negative = inhibition, actives largely listed as inhibitors; hit rate 0.23% among 270,000; Menin + Texas Red MLL mutant peptide, fluorescence polarization; active = well fitted inhibition curve with a large enough effect in the polarisation, with a control signal flat, not every such curve was filed as active; inconclusive = small, poorly fitted or top-dose-only effect, or effect the other way, or a change in a side signal; inactive = no such curve, though single readings can be large or run the other way; the % refers to the polarisation; also: potency is read from the fitted curve at half-maximal effect; % of control where 0% means no effect
Menin-MLL FL inh – qHTS Assay for Inhibitors Targeting the Menin-MLL Interaction in MLL Related Leukemias: Competition With Fluorescein Labeled MLL-derived Peptide; Fluorescence polarization, fluorescein-MLL peptide displacement from menin; FP activity change, % at 61.4 µM; 290,000 tested, under 10 active; active = well fitted curve in the direction sought with a large enough effect in the polarisation, not every such curve was filed as active; inconclusive = small, poorly fitted or top-dose-only effect, or effect the other way, or a change in a side signal; inactive = no such curve, though single readings can be large or run the other way; the % refers to the polarisation; also: % of control where 0% means no effect
CXXC DNA block – qHTS Fluorescence Polarization Assay for Inhibitors of MLL CXXC domain - DNA interaction | hit rate 0.037% among 290,000 | MLL-CXXC / FITC-HOXA9 DNA fluorescence polarization | Histone-lysine N-methyltransferase 2A (Homo sapiens), Q03164 | Potency, µM (titrated, usually from 115 µM), inactives show top-dose activity change, negative = inhibition, hits mostly inhibitors | AID 2662, 2010; active = well fitted inhibition curve with a large enough effect in the polarisation, with a control signal flat, not every such curve was filed as active; inconclusive = small, poorly fitted or top-dose-only effect, or effect the other way, or a change in a side signal; inactive = no such curve, though single readings can be large or run the other way; the % refers to the polarisation; also: potency is read from the fitted curve at half-maximal effect
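Purified MLL-CXXC (added from a 7 uM solution) was preincubated 5 min at ambient with pinned compounds in 50 mM Tris-HCl pH 7.5, 50 mM NaCl, 1 mM DTT, 0.05% BSA. Fluorescein-labeled HOX-A9 DNA (50 nM solution) followed, 30 min, then polarization read.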
GoLoco inh red – qHTS Assay for Inhibitors of RGS12 GoLoco Motif Activity (Red Fluorophore); Potency, µM (doses to about 61.6 µM), for inactives: top-dose activity, negative = inhibition, most hits filed as inhibitors; Guanine nucleotide-binding protein G(i) subunit alpha-1 (Homo sapiens), P63096; hit rate 0.44% among 230,000; Gai1:RGS12 GoLoco peptide FP, rhodamine, 10 min; AID 880, 2007; active = well fitted inhibition curve with a large enough effect, not every such curve was filed as active; inactive = no such curve, though single readings can be large or run the other way; also: potency is read from the fitted curve at half-maximal effect; % is scaled to controls: 0 for no effect and ±100 for the full control effect; nearly all actives have a fitted effect of over 30% in size
Starred values were filed as active, the others as inactive; ? = inconclusive; · = not tested or not shown; ! = not active in a repeat; [ ] = another dose, or the depositor's remark.

SMILES	Menin MLL FP TR	Menin-MLL FL inh	CXXC DNA block	GoLoco inh red
Cc1cccc([N+](=O)[O-])c1	·	·	·	25µM*
CN1CCN(c2ccccc2N)CC1	15%	1	2%	25µM*
C[C@@H]1O[C@H](C[N+](C)(C)C)CS1	-4%	-3	-18%	32µM*
CCC(C(=O)O)C1CCC(C)C(C(C)C(O)C(C)C(=O)C(CC)C2OC3(C=CC(O)[C@@]4(CC[C@](C)(C5CC[C@@](O)(CC)C(C)O5)O4)O3)C(C)CC2C)O1 (some centres undefined)	-20%	?	-3%	28µM*
C[N+]1(C)C2CCC1CC(OC(=O)c1ccco1)C2 (centres undefined)	·	-3	-4%	10µM*
CN1CC=C2C(C#N)=C(N)C(C#N)(C#N)C(c3ccncc3)C2C1 (centres undefined)	?	?	?	25µM*
COC(=O)c1c(C)ccc2c(O)c3c(cc12)C(=O)c1c2c(cc(O)c1C3=O)[C@@]1(C)O[C@@](C)(O2)[C@@H](O)[C@H](N(C)C)[C@H]1O	·	·	·	56%[14.2 µM]
Nc1c(C(=O)Nc2ccc([As](=O)(O)O)cc2)cnc2nnnn12	·	·	·	4%[14.2 µM]
COc1cccc2c1C(=O)c1c(O)c3c(c(O)c1C2=O)C[C@](O)(/C(C)=N\O)C[C@@H]3O[C@H]1C[C@H](N)[C@@H](O)[C@H](C)O1	·	·	·	0.63µM*
CC(C)N1C(=O)CC2(CC[N+](C)(CCOC(=O)C(O)(c3ccccc3)c3ccccc3)CC2)C1=O (centres undefined)	-2%	-1	-5%	16µM*
CN(C)CCCNc1c2c(nc3ccc(Cl)cc13)CCCC2	·	·	·	-5%[14.2 µM]
CC(=O)O/C(=C1/C[C@H]2[C@@H]3CC=C4C[C@@H](OC(C)=O)CC[C@]4(C)[C@@H]3CC[C@]2(C)C1=O)C(F)(F)F	·	·	·	1%[14.2 µM]
CCOc1ccc(-c2nc3ccc(-c4nc5ccc(N6CCN(C)CC6)cc5[nH]4)cc3[nH]2)cc1	?	?	·	34%
CC(=O)[O-].CC(=O)[O-].O.O.O.[Pb+2]	·	·	·	0%
[O-][Cl+2]([O-])O	·	·	·	11µM*
CC(=O)Oc1c2c(c(CC=C(C)C)c3c1C(=O)C1=CC4CC5C(C)(C)OC(C/C=C(\C)C(=O)O)(C4=O)[C@]15O3)OC(C)(CCC=C(C)C)C=C2 (some centres undefined)	5%	10	·	-12%
O=C1C=CC(=O)C(Cl)=C1	?	-2	·	1.8µM*
ClC1=C(Cl)C2(Cl)C3C(Cl)C=CC3C1(Cl)C2(Cl)Cl (centres undefined)	-1%	-1	·	20µM*!
COc1ccc(CCNCc2ccc(C)s2)cc1OC	-11%	-1	2%	-3%
C[C@]12CC[C@@H]3c4cc(O)c(O)cc4CC[C@H]3[C@@H]1CC[C@@H]2O	?	1	3%	7.9µM*
C[C@]12CC[C@@H]3c4ccc(O)c(O)c4CC[C@H]3[C@@H]1CC[C@@H]2O	?	-2	-1%	-15%
O=[As](O)(O)c1ccc(Cc2ccc([As](=O)(O)O)cc2)cc1	·	·	·	1%[14.2 µM]
O=C1c2cccc3cccc(c23)C(=O)N1/N=C/c1c(O)n(-c2ccccc2)c(=O)[nH]c1=O	-18%	-1	-2%	16µM*
O=C(O)c1ccc(-c2ccc3cc(C45CC6CC(CC(C6)C4)C5)c(O)cc3c2)cc1	?	0	·	·
CCOc1ccc(N=C2SCCCN2C)cc1	14%	6	8%	18µM*
SMILES	Menin MLL FP TR	Menin-MLL FL inh	CXXC DNA block	GoLoco inh red
CN(C)C1C(=O)C(C(N)=O)=C(O)[C@@]2(O)C(=O)C3=C(O)c4c(O)cccc4[C@@](C)(O)C3CC12 (some centres undefined)	163%	?	·	35µM*
CCCCCSc1cc(OC)c(CCN)cc1OC	-23%	3	0%	-11%
[Cl][Pd][Cl].[S-]C1=C2N=CN[C-]2[NH+]=C[N-]1.[S-]c1ncnc2[nH]cnc12	·	·	·	-5%[14.2 µM]
CN1CC(CO)=C[C@H]2c3cccc4[nH]cc(c34)C[C@H]21	-22%	?	·	13µM*
CC[n+]1c(SC)ccc2cc(OC)ccc21	3%	3	4%	10µM*
CNC(=O)OCc1n(C)cc[n+]1C	14%	1	2%	1.8µM*
O=C(O)[C@@H](O)[C@@H](O)C1[O][Sb][O][C@@H]1CO (some centres undefined)	·	·	·	4%[14.2 µM]
CNC(=O)OCCc1nccn1C	10%	3	10%	0%
O=C1C=CC(=O)C=C1	6%	0	-8%	1.8µM*!
NS(=O)(=O)C[C-]1C=C[CH]([Sb-]([Cl])([Cl])([Cl])([Cl])[Cl])C=C1.c1ccncc1 (centres undefined)	·	·	·	1%[14.2 µM]
CC[N+](C)(CC)CCCOC(=O)C(O)(c1ccccc1)C1CCCCC1 (centres undefined)	0%	4	2%	6.3µM*
CCOC(C(=O)OCCC[N+](C)(CC)CC)(c1ccccc1)c1ccccc1	3%	4	1%	-5%
CN[C@@H](C)[C@H](O)c1ccccc1	14%	1	65%	2µM*
COc1ccc(CCNCc2sccc2C)cc1OC	38%	5	-8%	25µM*
[Hg+][c]1ccccc1	-8%	-2	15%	·
O=C(O)C[C@H]1OCC=C2CN3CC[C@]45c6ccccc6N[C@@H]4[C@H]1[C@H]2C[C@H]35	·	·	·	0%[14.2 µM]
C[N+]1(C)C2CCC1CC(OC(=O)c1c[nH]c3ccccc13)C2 (centres undefined)	?	-1	-6%	14%
CN1C[C@H](CO)C[C@@H]2c3cccc4[nH]cc(c34)C[C@H]21	-3%	-8	-1%	·
N[C@H](Cc1ccc2oc3cc(=O)c4ccccc4c-3nc2c1)C(=O)O	·	·	·	3.5µM*
FC(F)(F)c1nc2ccc(SSc3ccc4nc(C(F)(F)F)[nH]c4c3)cc2[nH]1	·	·	·	-3%[14.2 µM]
CCCCCCCSc1cc(OC)c(CCN(C)C)cc1OC	7.1µM*	1	?	-1%
COc1cc2cc(c1Cl)N(C)C(=O)C[C@H](OC(=O)C(C)C)[C@]1(C)O[C@@H]1[C@@H](C)[C@H]1C[C@](O)(NC(=O)O1)[C@@H](OC)/C=C\C=C(\C)C2	·	·	·	7%[14.2 µM]
CN(C)[C@@H]1C(=O)C(C(N)=O)=C(O)[C@]2(O)C(=O)C3=C(O)c4c(O)ccc(Cl)c4[C@](C)(O)[C@H]3C[C@@H]12	-7%[24.8 µM]	11[24.8 µM]	-2%[51.4 µM]	0%[21.6 µM]
[CH3][Hg][Cl]	·	·	·	25µM*
[Cl-].[Cl-].[Hg+2]	-10%	-3	-13%	-99%
Cc1c([C@@H](C)C2NC[C@H](C)C[C@@H]2O)ccc2c1C[C@@H]1[C@H]2CC=C2C[C@@H](O)CC[C@@]21C (some centres undefined)	·	·	·	4%[14.2 µM]
Cc1ccc([N+](=O)[O-])cc1	·	·	·	0%
N[C@@H](Cc1cc(Br)c(O)c(Br)c1)C(=O)O	10%	8	-1%	11µM*!
